The list is not random: actives were taken first. Their share in the collection is about 11%.
Pf growth 48h: inhibits P. falciparum growth in the first generation, 48 h; P. falciparum luciferase growth in erythrocytes, 48 h; Potency, µM (titrated, usually from 28.7 µM), actives largely listed as inhibitors; 5.9% of 310,000 active; AID 504832
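In quantitative HTS format, infected erythrocytes bearing luciferase-reporter parasites were treated for a single generation at 37 C. Luminescence after adding detection reagent served as the growth measure.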
Pf growth 96h: P. falciparum growth inhibition at 96 hours | Potency, µM (series often up to 28.7 µM), most hits filed as inhibitors | AID 504834 | P. falciparum luciferase reporter growth, 96 h | 6.9% of 320,000 active
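Infected RBCs, 2% Hct / 0.05% parasitemia final; luciferase-reporter P. falciparum; cpd 96 h, 37 C, 5% CO2; luciferase detection reagent; luminescence.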
Sm TGR block: S. mansoni TGR enzyme inhibition; purified TGR, DTNB reduction, TNB absorbance 405 nm; Potency, µM (series often up to 114 µM), usual class: inhibitors; 3% of 360,000 active; Q962Y6; AID 485364; note: nearly all actives have a fitted effect of over 60% in size
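Kinetic colorimetric format: TGR-catalysed, NADPH-driven DTNB reduction monitored via TNB absorbance. Enzyme dispensed at 20 nM; compound exposure 15 min at room temperature before reaction start.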
AMA1-RON2 inh: inhibitors of Plasmodium falciparum AMA1-RON2 interaction | Potency, µM (highest dose often 58.2 µM), hits mostly inhibitors | 0.2% of 360,000 active | AID 720542 | AlphaScreen AMA1-biotinylated RON2 peptide binding; note: nearly all actives have a fitted effect of over 45% in size
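AMA1 (3D7) with his tag at 25 nM final met compounds first, then biotinylated RON2 peptide at 25 nM; detection used donor plus acceptor beads, 10 µg/mL apiece, read by AlphaScreen after 30 min at room temperature.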
NS1 inh: inhibitors of influenza NS1 protein function. 0.4% of 270,000 active. Potency, µM (series often up to 46.1 µM). AID 2326; calls by dose curve; note: actives are rising curves; nearly all actives have a fitted effect of over 50% in size
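Compounds were scored for reversing the slow growth caused by influenza A NS1 in S. cerevisiae, measured by optical density at 600 nm. Assay medium contained 2% galactose at pH 6.0; NS1-free yeast of the same strain were the positive control.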
Of the large screens only hits and unclear results are named; the others gave an inactive call. Unless noted, calls come from the whole dose curve; as a rule, active = well fitted curve in the direction sought with a large enough effect; inconclusive = small, poorly fitted or top-dose-only effect, or another doubt; inactive = no such curve, though single readings can be large; an effect the other way counts as inactive or inconclusive.

O=c1[nH]c(=O)n(-c2cccc(F)c2)c(O)c1/C=C1\C=Nc2ccccc21	Sm TGR block 35µM
O=[N+]([O-])c1cc([N+](=O)[O-])c(Oc2c(F)cc(F)cc2F)cc1NN1CCCCC1	Pf growth 96h inconclusive
O=C(Nc1ccc2oc(-c3ccncc3)nc2c1)c1ccc([N+](=O)[O-])o1	Pf growth 48h 6.6µM, Pf growth 96h inconclusive
COc1ccc(CCNC(=O)COC(=O)Cn2cnc3ccccc3c2=O)cc1	none
COc1ccc(C(C)=O)cc1CSc1nc2cc(C(=O)O)ccc2c(=O)n1Cc1ccccc1	Sm TGR block 22µM, NS1 inh inconclusive
Cc1[nH]c2ccc(C(=O)NCCCN3CCN(C)CC3)cc2c1C	Pf growth 96h 12µM
O=S(=O)(c1cccc(C(F)(F)F)c1)N1CCN(C(=S)NCc2ccco2)CC1	Pf growth 48h 4.65µM, Pf growth 96h 2.33µM
Cc1ccc(C)c(NC(=O)COC(=O)c2c(C)nn(-c3ccccc3)c2C)c1	Pf growth 48h inconclusive (no result: NS1 inh)
COc1cccc(N2C(=O)C3ON(c4ccccc4)C(c4cccs4)C3C2=O)c1 (stereo unspecified)	none (no result: Pf growth 48h)
O=C(COc1ncnc2ccc(Br)cc12)NCc1ccco1	none
CCN(CC)c1c([N+](=O)[O-])c(=O)sc2ccccc12	none
CCn1cc2nc(SCc3cccc(C(F)(F)F)c3)n(Cc3ccc(C)cc3)c(=O)c2n1	none (no result: Pf growth 48h, Pf growth 96h, AMA1-RON2 inh, NS1 inh)
CCOC(=O)C1CCN(C(=O)c2cccnc2Oc2ccccc2)CC1	none
Cc1nc(SCC(=O)NC(=O)NCc2ccco2)nc(C)c1C	Pf growth 48h inconclusive, Sm TGR block 40µM (no result: NS1 inh)
O=C(NCc1ccc(F)cc1)C1CCN(C(=O)c2ccc(-n3ccc4ccccc43)s2)CC1	none (no result: Pf growth 48h, Pf growth 96h, AMA1-RON2 inh, NS1 inh)
CC(C)(C)OC(=O)NCCCCCc1cn(CC(=O)NCCCCCCCCCCC(=O)N2CCN(C(=O)OC(C)(C)C)CC2)nn1	Pf growth 48h inconclusive, Pf growth 96h inconclusive (no result: NS1 inh)
CCOC(=O)N1CCC(N2CCN(S(=O)(=O)c3ccc([N+](=O)[O-])cc3)CC2)CC1	Pf growth 48h 2.1µM, Pf growth 96h inconclusive, AMA1-RON2 inh inconclusive
O=C(Nc1nc(-c2cccs2)cs1)c1ccc(Cl)s1	Pf growth 96h inconclusive
COc1ccccc1Nc1nnc(SCC(=O)NC2CCCC2)s1	Pf growth 48h 12µM, Pf growth 96h 9.3µM (no result: NS1 inh)
CC1(C)CC(=O)CC2(C1)NCC(c1ccccc1)c1c2[nH]c2ccccc12 (stereo unspecified)	Pf growth 48h 5.9µM, Pf growth 96h 10µM (no result: NS1 inh)
Cc1c2oc3c(C)ccc(C(=O)N[C@@H]4C(=O)N[C@H](C(C)C)C(=O)N5CCC[C@H]5C(=O)N(C)CC(=O)N(C)[C@@H](C(C)C)C(=O)O[C@@H]4C)c3nc-2c(C(=O)N[C@@H]2C(=O)N[C@H](C(C)C)C(=O)N3CCC[C@H]3C(=O)N(C)CC(=O)N(C)[C@@H](C(C)C)C(=O)O[C@@H]2C)c(N)c1=O	Pf growth 48h 0.0048µM, Pf growth 96h 0.0024µM (no result: Sm TGR block, AMA1-RON2 inh, NS1 inh)
Cc1ccn2c(NC(=O)c3ccco3)c(-c3ccccc3)nc2c1	Pf growth 96h 4.1µM
COc1cccc(OCc2nc3ccccc3n2C)c1	none (no result: Pf growth 48h, Pf growth 96h, AMA1-RON2 inh, NS1 inh)
Cc1ccc(-c2cnc(-c3ccncc3)o2)cc1	none (no result: Pf growth 96h)
COc1cc2c(cc1OC)-c1cc(Nc3cccc(F)c3)nc(=O)n1CC2	Pf growth 48h inconclusive, Pf growth 96h 4.1µM
CCOC(=O)C1CCN(S(=O)(=O)c2ccc3c(c2)CCCN3C(C)=O)CC1	none (no result: Pf growth 96h)
O=C(Cc1nc2ccccc2[nH]1)c1cccc([N+](=O)[O-])c1	Pf growth 48h 12µM, Pf growth 96h inconclusive
Cc1cc(NS(=O)(=O)c2ccccc2)cc(Cl)c1O	Pf growth 96h inconclusive, Sm TGR block inconclusive
COc1cc(N(Cc2ccccc2)Cc2ccccc2)c2ncn(C(C)C)c2c1	Pf growth 48h 5.9µM, Pf growth 96h 7.4µM, AMA1-RON2 inh inconclusive (no result: NS1 inh)
CC(=O)c1cc(NC(=O)c2ccc(C)cc2)c(=O)oc1C	Sm TGR block 40µM
O=C(Cn1ncc(Cl)c(Cl)c1=O)NCC1CCCCC1	Sm TGR block 35µM
CC(C)=CCc1c(O)ccc2c1OC(c1ccc(O)c(O)c1)CC2=O (stereo unspecified)	Pf growth 96h inconclusive, Sm TGR block 56µM
CCc1ccccc1NC(=S)NC1CC2CCCC(C1)N2Cc1cccs1 (stereo unspecified)	Pf growth 48h 8.3µM, Pf growth 96h 1.5µM
CCCCOCCCNc1ncnc2c1[nH]c1ccccc12	Pf growth 48h 7.4µM (no result: Pf growth 96h)
Cc1oc(-c2ccc(Cl)cc2)nc1CS(=O)CC(=O)NCc1ccc2c(c1)OCO2 (stereo unspecified)	Pf growth 96h inconclusive, Sm TGR block 14.1µM, NS1 inh inconclusive
Cc1cc(F)ccc1NC(=O)CN1C(=O)CCc2cc(S(=O)(=O)N3CCOCC3)ccc21	none (no result: Pf growth 48h, Pf growth 96h, AMA1-RON2 inh, NS1 inh)
Cc1sc2ncnc(N3CCC(C(=O)Nc4ccc(Cl)cc4Cl)CC3)c2c1C	Pf growth 48h 10.4µM, Pf growth 96h inconclusive (no result: NS1 inh)
Cc1ccc(-c2nc(CS(=O)(=O)CC(=O)Nc3ccc(Br)cc3F)c(C)o2)cc1	none (no result: Pf growth 48h, Pf growth 96h, AMA1-RON2 inh, NS1 inh)
COc1ccc(NC2(c3ccccc3)OC(=O)c3ccccc32)cc1 (stereo unspecified)	none (no result: NS1 inh)
CCOc1ccc(CN2C(=O)c3ccccc3C2=O)cc1C(=O)N1CCC(C(N)=O)CC1	none
Cc1ccc(C)c(N2CCN(c3ncccc3[N+](=O)[O-])CC2)c1	Pf growth 48h inconclusive, Pf growth 96h inconclusive, AMA1-RON2 inh inconclusive
Cc1ccccc1OCC(=O)Nc1ccc(N2CCOCC2)cc1N1CCOCC1	Pf growth 48h 9.3µM, Pf growth 96h inconclusive (no result: NS1 inh)
O=C(/C=C/c1ccc([N+](=O)[O-])cc1)c1ccco1	Pf growth 96h inconclusive
